{"source": "PubChem BioAssay AID651847", "about": "(Broad Institute, 2012)", "note": "Several values for one entry are separate records, joined by “and”; a condition that tells them apart may be missing. Equal values may be shown once. Records with an inconclusive call do not appear. Values without a mark were called inactive. Activity calls are given as the source filed them. How the calls were made is not given here."}
{"assay": "dose response, V. cholerae BH1651, dry powder (AID 651847)", "conditions": "V. cholerae BH1651 luxOD47E, luciferase light induction, 6 h; at 80 µM (top of the series) unless noted"}
{"smiles": "CCn1nccc1/N=C/c1ccc(N2CCCC2)cc1", "activation (light induction)": "0%"}
{"smiles": "CC(C)(C)OC(=O)N1CC(NC(=O)Cc2ccc(-c3ccccc3)cc2)C1", "activation (light induction)": "0%"}
{"smiles": "O=C(NCc1ccc(-c2ccccc2)cc1)C1CCCC1", "activation (light induction)": "12.5%"}
{"smiles": "CC(C)NC(=O)Cc1ccc(-c2ccccc2)cc1", "activation (light induction)": "25%"}
{"smiles": "O=C(Cc1ccccc1C(F)(F)F)NC1CCCC1", "activation (light induction)": "0%"}
{"smiles": "CCCCn1nnnc1NCc1ccc(N2CCCC2)cc1", "activation (light induction)": "-25%"}
{"smiles": "CCn1nccc1NCc1ccc(N2CCCC2)cc1", "activation (light induction)": "12.5%"}
{"smiles": "O=C(Cc1ccc(-c2ccccc2)cc1)NC1CCC1", "activation (light induction)": "0%"}
{"smiles": "O=C(Cc1ccc(-c2ccccc2)cc1)NC1CCOCC1", "activation (light induction)": "-12.5%"}
{"smiles": "CCn1nnnc1NCc1cccc(OC)c1", "activation (light induction)": "-25%"}
{"smiles": "CCc1ccccc1NCc1ccc(N2CCCC2)cc1", "activation (light induction)": "-16.7%"}
{"smiles": "O=C(Cc1cccc(F)c1)NC1CCCC1", "activation (light induction)": "0%"}
{"smiles": "CCn1nnnc1NCc1ccc(N2CCCCC2)cc1", "activation (light induction)": "0% [at 28.5 µM]"}
{"smiles": "CCC(CC)NC(=O)Cc1ccc(-c2ccccc2)cc1", "activation (light induction)": "-16.7%"}
{"smiles": "CCCn1nnnc1NCc1ccc(C(C)C)cc1", "activation (light induction)": "50%"}
{"smiles": "CCC(C)NC(=O)Cc1ccc(-c2ccccc2)cc1", "note": "(stereo not given)", "activation (light induction)": "0%"}
{"smiles": "CCn1nnnc1NCc1ccc(C(C)C)cc1", "activation (light induction)": "-4.17% and 0%"}
{"smiles": "c1ccc(Cn2nnc(NCc3ccc(N4CCCC4)cc3)n2)cc1", "activation (light induction)": "-50%"}
{"smiles": "O=C(Cc1ccc(-c2ccccc2)cc1)NC1CCCCC1", "activation (light induction)": "-12.5%"}
{"smiles": "CCCn1nnnc1NCc1ccc(N2CCCC2)cc1", "activation (light induction)": "-25%"}
{"smiles": "CS(=O)(=O)c1ccc(CC(=O)NC2CCCC2)cc1", "activation (light induction)": "-25%"}
{"smiles": "Cc1ccccc1CC(=O)NC1CCCC1", "activation (light induction)": "12.5%"}
{"smiles": "CCn1nnc(NCc2ccc(C)cc2)n1", "activation (light induction)": "16.7%"}
{"smiles": "CCn1nnnc1NCc1ccc(N2CCCC2)cc1", "activation (light induction)": "-12.5%"}
{"smiles": "CCn1nnnc1NCc1cccc(N2CCCC2)c1", "activation (light induction)": "-33.3%"}
{"smiles": "c1ccc(-n2nnnc2NCc2ccc(N3CCCC3)cc2)cc1", "activation (light induction)": "37.5%"}
{"smiles": "O=C(Cc1ccccc1F)NC1CCCC1", "activation (light induction)": "-12.5%"}
{"smiles": "c1ccc(Cn2nnnc2NCc2ccc(N3CCCC3)cc2)cc1", "activation (light induction)": "0%"}
{"smiles": "Cc1ccc(Cn2nnnc2NCc2ccc(N3CCCC3)cc2)cc1", "activation (light induction)": "-12.5%"}
{"smiles": "CCCn1nnnc1NCc1ccccc1Cl", "activation (light induction)": "25%"}
{"smiles": "CC(C)c1ccc(CNc2nnnn2C)cc1", "activation (light induction)": "37.5%"}
{"smiles": "O=C(Cc1ccc(-c2ccccc2)cc1)NC1CC1", "activation (light induction)": "25% (active)"}
{"smiles": "CCn1nnnc1CCc1ccc(N2CCCC2)cc1", "activation (light induction)": "-12.5%"}
{"smiles": "O=C(Cc1cccc(OC(F)(F)F)c1)NC1CCCC1", "activation (light induction)": "0%"}
{"smiles": "CCn1nnc(CCc2ccc(N3CCCC3)cc2)n1", "activation (light induction)": "-25%"}
{"smiles": "CCn1nnnc1NCc1ccccc1N1CCCC1", "activation (light induction)": "0%"}
{"smiles": "COc1ccc(CC(=O)NC2CCCC2)cc1", "activation (light induction)": "12.5%"}
{"smiles": "Cn1nnnc1NCc1ccc(N2CCCC2)cc1", "activation (light induction)": "-25%"}
{"smiles": "CC1(NC(=O)Cc2ccc(-c3ccccc3)cc2)COC1", "activation (light induction)": "0%"}
{"smiles": "O=C(Cc1ccc(-c2ccccc2)cc1)NC1CCCC1", "activation (light induction)": "0%"}
